Bioassay records as filed in PubChem BioAssay.
ELG1 genotox: genotoxicity induction in ELG1-luciferase HEK293T cells. HEK293T ELG1-luciferase reporter, luminescence, 16 h. Potency, µM (highest dose often 46 µM), without a hit: at the top dose activity change, positive = activation, hits mostly activators. hit rate 1.3% among 330,000. AID 504466; note: % of control where 0% means no effect; nearly all actives have a fitted effect of over 60% in size
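Cells (2,000/well) expressing the ELG1-luciferase fusion are dosed by pin tool and kept 16 hr at 37 °C, 5% CO2. Signal comes from ONE-Glo luciferase reagent after 30 min at room temperature.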
SMN2 splice up: SMN2 splice variant enhancement; Potency, µM (titrated, usually from 46.1 µM), inactives show at the highest dose activity change, positive = activation, most hits filed as activators; hit rate 2.8% among 210,000; HEK293 SMN2-luciferase splicing reporter, luminescence, 30-36 h; AID 1458; note: % of control where 0% means no effect; nearly all actives have a fitted effect of over 55% in size
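qHTS luciferase splicing reporter: luminescence rises when SMN2 exon 7 is included in transfected HEK293 cells. Compound exposure lasted 30-36 h at 37C, with 4.5 mM final sodium butyrate as control, followed by a ONE-Glo read.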
FLuc counter: firefly luciferase modulation, counter-screen for miR-21 project; P08659; purified FLuc, Km substrates, luminescence inhibition; Potency, µM (series often up to 57.5 µM), inactives show at the highest dose activity change, negative = inhibition, most hits filed as inhibitors; hit rate 6.9% among 360,000; AID 588342;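 note: plate controls were vehicle for no effect and reference inhibitor for full effect; nearly all actives have a fitted effect of over 55% in size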
Target sequence (P08659 whole entry, looked up): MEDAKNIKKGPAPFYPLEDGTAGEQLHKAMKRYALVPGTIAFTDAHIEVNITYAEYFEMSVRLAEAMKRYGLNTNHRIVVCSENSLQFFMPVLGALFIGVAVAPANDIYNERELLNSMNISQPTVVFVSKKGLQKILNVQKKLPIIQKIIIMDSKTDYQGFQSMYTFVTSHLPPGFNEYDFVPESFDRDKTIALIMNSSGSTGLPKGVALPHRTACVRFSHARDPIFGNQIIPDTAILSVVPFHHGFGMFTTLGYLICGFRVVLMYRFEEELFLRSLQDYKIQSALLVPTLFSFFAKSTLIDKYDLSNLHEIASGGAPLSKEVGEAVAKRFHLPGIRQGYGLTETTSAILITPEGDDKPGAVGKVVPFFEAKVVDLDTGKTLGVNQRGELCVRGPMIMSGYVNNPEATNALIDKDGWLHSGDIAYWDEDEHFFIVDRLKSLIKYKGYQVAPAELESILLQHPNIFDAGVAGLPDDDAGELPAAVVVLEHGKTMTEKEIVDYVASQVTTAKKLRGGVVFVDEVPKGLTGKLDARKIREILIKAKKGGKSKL
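Purified P. pyralis luciferase (10nM final) with 10uM D-luciferin and 10uM ATP (Km levels) in 50mM Tris acetate pH 7.5, 10mM Mg acetate, 0.01% Tween-20, 0.05% BSA; qHTS 6-point titration, ~60 µM downward; luminescence read.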
ELG1 repair inh: blocks ELG1-dependent DNA repair in HEK293T cells; hit rate 2.3% among 330,000; Potency, µM (top dose mostly 46.1 µM), inactives show top-dose activity change, negative = inhibition, most hits filed as inhibitors; HEK293T ELG1-luciferase reporter, luminescence, 16 h; DNA damage induced by 5-fluorouridine; note: % is set by controls: 0 for no effect and ±100 for the full control effect; nearly all actives have a fitted effect of over 55% in size
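Quantitative HTS, concentration-response format. 2,000 cells/well co-treated with 5-fluorouridine and compound, 16 hr in 5% CO2 at 37 °C; ONE-Glo luminescence read after 30 min.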
Rab9 promoter act: activators of Rab9 promoter; hit rate 2.8% among 320,000; Potency, µM (highest dose often 9.22 µM), for the others: at the top dose activation, negative = inhibition, usual class: activators; Huh7 Rab9 promoter-luciferase reporter, luminescence, 24 h; AID 485297; note: % of control where 0% means no effect; nearly all actives have a fitted effect of over 60% in size
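Luciferase signal after 10 min detection reagent at ambient indicates Rab9 promoter upregulation; stably transfected Huh7 cells were treated 24 h with compound in DMSO at 37 °C, 5% CO2.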
NPC1 promoter act: activators of NPC1 promoter. hit rate 2.4% among 320,000. Potency, µM (series often up to 9.22 µM), for inactives: top-dose activation, actives largely listed as activators. AID 485313. Huh7 NPC1 promoter luciferase reporter, 24 h; note: % of control where 0% means no effect; nearly all actives have a fitted effect of over 60% in size
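Compounds in DMSO were transferred onto Huh7 NPC1-luciferase reporter cells pre-incubated 2 h; after 24 h at 37 °C, Amplite reagent was dispensed and luminescence recorded 10 min later.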
* marks the source's active call; other numbers are inactive results; ? = inconclusive; · = no result given; [ ] = remark or other dose. Only some compounds are listed: those with a hit (about 9.4% of all), similar ones and a draw of the others. Calls come from the whole dose curve; as a rule, active = well fitted curve in the direction sought with a large enough effect; inconclusive = small, poorly fitted or top-dose-only effect, or another doubt; inactive = no such curve, though single readings can be large; an effect the other way counts as inactive or inconclusive. Potency is the fitted concentration of half-maximal effect.

SMILES	ELG1 genotox	SMN2 splice up	FLuc counter	ELG1 repair inh	Rab9 promoter act	NPC1 promoter act
O=C(CSc1ncccc1-c1nc2ccccc2[nH]1)NCc1ccco1	?	-13.2%	23.9µM*	0.0%	26.1%	20.1%
CN1C(=O)c2ccc(NC(=O)c3cccc4ccccc34)cc2C1=O	0.7%	·	-6.6%	-3.2%	-3.3%	3.1%
Cc1ccc(NC(=O)/C(C#N)=C\c2ccc(Cl)cc2Cl)cc1C	·	-14.8%	-18.6%	·	·	·
O=C(O)c1cccc(NC2=C(Cl)C(=O)c3ccccc3C2=O)c1	-23.6%	3.8%	16.9µM*	?	?	24.9%
Fc1ccc(-c2cnn3c(-c4cccs4)ccnc23)cc1	6.6%	3.16µM*	0.757µM*	?	3.98µM*	4.47µM*
O=C1C(C=Nc2ccccc2O)=C(O)c2ccccc21	16.9%	35.5µM*	?	?	?	?
C=CCn1c(N/N=C/c2ccc(O)cc2)nc2ccccc2c1=O	?	-1.4%	2.39µM*	?	29.8%	-2.3%
O=C(Nc1cccc(Cl)c1)NC1CC2CCC1C2 (configuration not stated)	9.8%	·	23.9µM*	?	15.8%	26.2%
Oc1ccc(CNc2ccc(C(F)(F)F)cc2Cl)c2cccnc12	·	·	1.8%	·	-4.0%	-3.2%
c1ccc(CO[C@H]2NCCN2Cc2ccccc2)cc1	·	0.0%[9.22 µM]	·	·	·	·
O=C(Nc1ccccc1C(=O)NCc1cccnc1)c1ccccc1F	-1.5%	·	1.0%	-9.0%	-2.0%	-3.7%
COc1ccc(C2N=C(c3ccccc3)NO2)cc1OC (configuration not stated)	?	·	10.7µM*	?	20.1%	20.3%
O=C(O)CCCC/C=C\C[C@@H](O)/C=C/C=C/C=C\[C@@H](O)CCCC(=O)O	·	6.3%	·	·	·	·
COc1c(/C=N/NC(=O)c2ccccc2O)c(CCN(C)C(C)=O)cc2c1OCO2	0.5%	52.8%	19µM*	8.0%	6.3%	-1.4%
COc1ccc(NC(=O)CSc2nnc(-c3ccccc3)n2Cc2ccco2)c(OC)c1	-0.7%	-8.5%	-0.2%	13µM*	12.0%	1.3%
CCN(CCCNC(=O)CSc1cc(=O)n(CC)c2ccccc12)c1cccc(C)c1	·	-28.1%	-16.2%	·	·	·
COc1ccc2ccccc2c1/C=N/NC(=O)c1ccc(C)nc1	0.5%	·	21.3µM*	-6.8%	3.7%	1.7%
Cc1ccc(-c2nn(C)c(=O)c3ccccc23)cc1S(=O)(=O)N1CCCC1	16.4µM*	13.3%	0.2%	19.2%	-1.1%	-4.2%
CC(C)Oc1ccc(CNC(=O)c2cccc(NC(=O)c3nsc4ccccc34)c2)cc1	·	·	9.53µM*	·	·	·
Cc1cccc(C(=O)Nc2sc3c(c2C(=O)NC(C)C)CCCC3)c1	·	-1.0%	-7.1%	·	·	·
Cc1ccc(C#N)cc1	·	4.5%	·	·	·	·
CCOC(=O)c1sc(NC(=O)c2c(C)nn(Cc3ccccc3)c2C)cc1C	-25.2%	-12.1%	21.3µM*	?	-8.1%	0.9%
CSCCC(NC(=O)c1ccco1)c1nc2ccccc2[nH]1 (configuration not stated)	2.0%	·	-1.8%	4.3%	-4.3%	-8.4%
Cc1ccsc1CN(C(=O)c1oc2cc(Br)ccc2c1C)C1CCS(=O)(=O)C1 (configuration not stated)	·	24.1%	-9.4%	·	·	·
Cc1ccc(NS(=O)(=O)c2ccc(C(=O)NCc3cccnc3)cc2)cc1	?	·	21.3µM*	?	7.2%	17.0%
CCOC(=O)c1c(C)[nH]c(/C(C)=N/O)c1C	-9.0%	-3.9%	-14.9%	?	10.5%	16.6%
Cn1cc([N+](=O)[O-])c(C(=O)Nc2ccc(C3CCCCC3)cc2)n1	13.7%	·	10.7µM*	?	?	13.8%
COc1ccccc1C(=O)Nc1nc2nc(C)c(Cc3ccccc3)c(=O)n2[nH]1	·	-2.6%	?	·	·	·
O=S(=O)(c1cccs1)N1CCN(Cc2cccc(F)c2)CC1	0.5%	·	0.0%	9.3%	-0.2%	-4.5%
